Some of the results follow. The source made the active and inactive calls. No stated cut-off is given here; in the data, active means z-score above about 6.3; inactive means the rest.
Experiment: AML12 hepatocyte cytotoxicity, counter-screen for hepatic lipid droplet formation project, imaging, DAPI nuclear morphology imaging (AID 463200);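 further: compound exposure lasted overnight at 37 °C before fixation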
Conditions: AML12 mouse hepatocytes, at 5 µM, active compounds read high, cells fed 100 µM oleate overnight
For `CN(C)c1ccc(Nc2c3c4c(cccc4n(C)c2=O)C(=O)c2ccccc2-3)cc1`, the z-score was 0.335 (inactive).
For `CC(C)(C)NC(=O)Cn1cnc2cc([N+](=O)[O-])ccc2c1=O`, the z-score was -1.05 (inactive).
For `COCCCNC(=O)CN1C(=O)CSc2ccc(S(=O)(=O)N3CCOCC3)cc21`, the z-score was -0.296 (inactive).
In the case of `COc1ccc(/C=C(\NC(=O)c2ccc(OCC(C)C)cc2)C(=O)OCc2ccco2)cc1`, the z-score is reported as -0.0226 (inactive).
For `CCCN(CCC)c1nc2c(C)cccn2c(=O)c1/C=C1/SC(=S)N(Cc2ccco2)C1=O`, the z-score was -0.326 (inactive).
For `COc1ccc(Cl)cc1NC(=O)CN(C)C(=O)CCCc1c[nH]c2ccccc12`, the z-score was 0.989 (inactive).
With `Cc1c(C(=O)NCc2ccccc2)cnn1-c1ccccc1` the z-score was -0.784 (inactive).
For `Cc1cc(C(=O)NC2CCCc3c2cnn3-c2cccc(C)c2C)c(C)o1` (stereo unspecified), the z-score was 0.206 (inactive).
With `COc1cccc(/C=C(/CC(=O)Nc2ccc(N3CCOCC3)cc2)c2nc3ccccc3s2)c1` the z-score was 0.0842 (inactive).
For `COc1ccc(C(C(=O)NC(C)(C)C)N(Cc2ccc(F)cc2)C(=O)CCC(=O)Nc2cc(C)on2)cc1` (stereo unspecified), the z-score was -0.0925 (inactive).
With `O=[N+]([O-])c1ccccc1N/N=C1\CCc2ccccc21` the z-score was -0.00245 (inactive).
For `CCOc1ccc(CCNC(=O)Nc2ccccc2)cc1OCC`, the z-score was -0.203 (inactive).
With `CCCc1ccc(-c2csc(NC(=O)Cc3cccs3)n2)cc1` the z-score was -0.171 (inactive).
With `Cn1c(=O)[nH]c(=O)c2c1nc(N1CCN(C(c3ccccc3)c3ccccc3)CC1)n2CCO` the z-score was 0.0379 (inactive).
For `Cc1cc(NC(=O)CSc2nc(C(C)C)nc3sc4c(c23)CCC(C)C4)no1` (stereo unspecified), the z-score was -0.355 (inactive).
With `COc1ccc(OC)c(-c2csc(-c3cccs3)n2)c1` the z-score was -0.885 (inactive).
With `CCOc1ccc(CCNC(=O)CCc2nnc3ccc(N4CCCC4)nn23)cc1OCC` the z-score was -0.773 (inactive).
With `Cc1ccc(N2C(=O)C(NC(=O)c3c(F)cccc3F)(C(F)(F)F)C3=C2CC(C)(C)CC3=O)cc1` (stereo unspecified) the z-score was -0.996 (inactive).
For `CCCCN1C(=O)/C(=C/C=C2/C=Cc3ccccc3N2CC)SC1=S`, the z-score was -0.15 (inactive).
With `CCc1ccc(NC(=O)C(C)OC(=O)/C=C/c2cccc([N+](=O)[O-])c2)cc1` (stereo unspecified) the z-score was 1.35 (inactive).
In the case of `COc1cc(/C=N/NC(=O)Nc2ccccc2)ccc1OCCOc1ccccc1C`, the z-score is reported as 4.44 (inactive).
For `CCOC(=O)C1=C(CC)OC(N)=C(C#N)C1c1ccc(F)cc1F` (stereo unspecified), the z-score was -0.275 (inactive).
For `O=C1Nc2ccc(Br)cc2/C1=N/N=C/C1=C(N2CCOCC2)C(=C\c2ccccc2)/CC1`, the z-score was -1.9 (inactive).
In the case of `CC(NC(=O)c1cccc2ccccc12)c1ccc2c(c1)CCCC2` (stereo unspecified), the z-score is reported as 8.48 (active).
With `CCCN(CCC)c1ccc(C(O)c2nnc(-c3ccccc3)o2)cc1` (stereo unspecified) the z-score was -0.662 (inactive).
In the case of `O=C(CN1CCc2cc3c(cc2C1)OCCCO3)Nc1ccccc1`, the z-score is reported as 0.947 (inactive).
